# Several values for one entry are separate records, joined by “and”; a condition that tells them apart may be missing. Equal values may be shown once. Among all 260,000 compounds or so, about 2,200 (0.85%) were called active.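 Rule for the calls: active = compounds whose cAMP rise, as percent of the full-agonist control response, exceeds 60; inactive = the rest.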 This excerpt belongs to a sample that is enriched for actives.
# Target: Prostaglandin E2 receptor EP2 subtype (Homo sapiens) (UniProt P43116)
# Sequence (P43116 whole entry, looked up): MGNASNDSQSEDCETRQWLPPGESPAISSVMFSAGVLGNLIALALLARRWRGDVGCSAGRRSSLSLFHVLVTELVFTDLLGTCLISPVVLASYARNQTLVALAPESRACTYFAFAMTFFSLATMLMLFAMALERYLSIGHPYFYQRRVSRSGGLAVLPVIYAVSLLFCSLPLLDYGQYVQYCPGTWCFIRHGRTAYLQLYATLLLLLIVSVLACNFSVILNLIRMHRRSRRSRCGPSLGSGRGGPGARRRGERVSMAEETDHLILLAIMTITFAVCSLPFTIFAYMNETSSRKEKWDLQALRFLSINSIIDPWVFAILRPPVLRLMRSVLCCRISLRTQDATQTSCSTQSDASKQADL
# Test: modulation of human EP2 prostaglandin signaling – cell-based, HTRF cAMP, PGE2 stimulation, primary screen (AID 940);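 note: rat C6 glioma line stably carrying human EP2 under a CMV promoter; the protocol text gives 20 µM as final concentration; 100% = response of wells given 1 µM PGE2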
# Settings: EP2-expressing cells, cAMP HTRF FRET, PGE2 co-stimulation; at 25 µM; hits give high values
row,Structure (SMILES),induction
1,Cc1ccc(CN(Cc2cc3c(C)ccc(C)c3[nH]c2=O)Cc2nnnn2C2CCCC2)cc1,38.9% (inactive)
2,CCOC(=O)C1=C(c2ccccc2)NC(=S)NC1c1ccc(Cl)cc1 (stereo not drawn),47.1% (inactive)
3,CC(=O)Nc1c[nH]c(=O)[nH]c1=O,-5.98% (inactive)
4,CCCc1nc(SCC(=O)N2CCCC2)c2c(C)c(C)sc2n1,1.9% (inactive)
5,Cc1ccccc1-c1n[nH]c(=S)n1/N=C/c1ccc(-c2ccccc2Br)o1,77% (active)
6,Cc1ccccc1-c1n[nH]c(=S)n1C,25.6% (inactive)
7,CCCOC(=O)Cn1cnc2sc(C)c(-c3ccc(Cl)cc3)c2c1=O,27.2% (inactive)
8,Nc1nc(Br)c2ccccc2c1-c1ccc(F)cc1,62% (active)
9,COC(=O)c1sccc1NC(=O)COc1ccc(Cl)cc1,61.7% (active)
10,Cc1ccc(-n2c(SCC(=O)Nc3ccc4c(c3)OCO4)nnc2-c2ccoc2C)cc1,64.9% (active)
11,C=CCn1c(SCC(=O)Nc2ccccc2F)nc2sc(C)c(C)c2c1=O,-87.9% (inactive)
12,O=C(N1CCC(n2nnc3ccccc3c2=O)CC1)C1(c2ccccc2)CCCC1,-7.6% (inactive)
13,CSc1nc2ccccc2c(=O)n1Cc1ccc(F)cc1,80.8% (active)
14,CCS(=O)(=O)N1CCN(c2nc3ccccc3s2)CC1,-84.9% (inactive)
15,COCCNC(=O)Cn1nc2c(C)cc3cc(C)cc(C)c3n2c1=O,-32.1% (inactive)
16,CC(C)NC(=S)N1CCN(C(c2ccccc2)c2ccccc2)CC1,21.2% (inactive)
17,CCOC(=O)C1=C(CN2CCc3ccccc32)NC(=O)NC1c1ccc(Cl)cc1 (stereo not drawn),68.2% (active)
18,COC(=O)CSc1nnc(CSc2nc(C)cc(C)n2)n1-c1ccc(C)cc1,-20.7% (inactive)
19,CS(=O)(=O)N1CCCc2cc(C(O)CN3CCN(c4cnccn4)CC3)ccc21 (stereo not drawn),-3.55% (inactive)
20,Cc1cc(=O)[nH]c(SCC(N)=O)c1C#N,24.2% (inactive)
21,COC(=O)[C@H]1CCc2ccccc2N1C(=O)C1CCC1,-15.3% (inactive)

row,Structure (SMILES),induction
1,CCN(CC)C(=O)CSc1nc2ccccc2c(=O)n1-c1ccccc1,-15.6% (inactive)
2,C=CCNC(=O)CSc1nc(-c2ccc(OC)cc2)cc(C(F)(F)F)n1,-95.2% (inactive)
3,Cc1ccc(NC(=O)c2c(NC(=O)CCC(=O)O)sc3c2CCCCC3)cc1,12.1% (inactive) and -20.9% (inactive)
4,COc1ccccc1N1N=C(c2cccs2)CC1c1ccccc1 (stereo not drawn),38.4% (inactive)
5,CCc1cc2ccccc2nc1SCC(=O)Nc1ccccc1Br,65.9% (active)
6,Cc1ccc(C(=O)OC2CCCN(C)C2)cc1 (stereo not drawn),11.9% (inactive) and -29.7% (inactive)
7,Cc1ccccc1CN1CCC(N2CCCCC2)CC1,-20.6% (inactive)
8,CCCc1nc(SCC(=O)Nc2ccc(S(=O)(=O)N(C)C)cc2)c2ccccc2n1,0.33% (inactive)
9,CCOc1ccc(/C=N/NC(=O)CSc2ccccn2)cc1O,65.8% (active)
10,N#Cc1c(-c2ccc(F)cc2)cc(C2CC2)nc1SCC(=O)c1cccs1,63% (active)
11,COc1ccc(C2CC(c3cccs3)=NN2C(=O)CSc2nnc(N)s2)cc1OC (stereo not drawn),-1.37% (inactive)
12,Cn1c(=O)c2c(nc(N3CCN(c4ccccc4)CC3)n2CCC#N)n(C)c1=O,-28.3% (inactive)
13,COc1cccc(CN2CCC(C(=O)NC(C)(C)C)CC2)c1O,-12.3% (inactive)
14,Cc1cnc(C(=O)NC(C)c2nc(-c3ccncc3)n[nH]2)cn1 (stereo not drawn),-35.1% (inactive)
15,COc1cc(OC)cc(OCC(O)Cn2c(C)nc3ccccc32)c1 (stereo not drawn),-45% (inactive)
16,c1ccc(C(c2nnnn2Cc2ccc3c(c2)OCO3)N2CCN(C3CCCCC3)CC2)cc1 (stereo not drawn),-64.5% (inactive)
17,Cc1cccc(C(=O)Nc2ccccc2N2CCN(c3ccc(F)cc3)CC2)c1,49.9% (inactive)
18,CCOc1cccc(/C(O)=C2/C(=O)C(=O)N(CCN3CCOCC3)C2c2ccc(C)o2)c1 (stereo not drawn),-20% (inactive)
19,C=C(C)CC(Nc1ccc(C)cc1)c1ccco1 (stereo not drawn),61.3% (active)
20,CC(=O)Nc1ccc(NC(=O)CN2CCCC(C)C2)c(Cl)c1 (stereo not drawn),-9.9% (inactive)
21,CSc1ccccc1C(=O)Nc1cccc(C(C)=O)c1,10.1% (inactive)

row,Structure (SMILES),induction
1,COc1ccc(Cc2n[nH]c(=S)n2C)cc1,25.4% (inactive)
2,COc1ccc(NCc2nnc(SCC(=O)Nc3ccc(C)cc3)n2C)cc1,8.87% (inactive)
3,O=C(CN1C(=O)C2CCCN2S(=O)(=O)c2ccccc21)NCCc1ccccc1 (stereo not drawn),-13.3% (inactive)
4,COc1nc(C)c(CC(=O)Nc2ccc3[nH]c4c(c3c2)CCCC4)c(OC)n1,-85% (inactive)
5,COC(=O)c1ccc(S(=O)(=O)N(CCO)Cc2ccccc2)n1C,-22.6% (inactive)
6,CCCCOc1ccc(-c2nnc(-c3ccco3)o2)cc1,66.9% (active)
7,C=CCNC(=O)CN1CCC(c2ccccc2F)CC1,-47.4% (inactive)
8,O=C(Cn1nc2c3ccccc3ncn2c1=O)NCc1cccs1,4.57% (inactive)
9,COCCNc1nnc(-c2ccccn2)s1,-12.4% (inactive)
10,CCOC(=O)c1nnn(-c2nonc2OC)c1-c1ccccc1,11.4% (inactive)
11,CC1Cc2ccccc2N1C(=O)c1cc2sccc2n1Cc1ccccc1 (stereo not drawn),54.1% (inactive)
12,Cc1c(CN(C)C(=O)CSc2nc(-c3cccs3)cc(C(F)(F)F)n2)cnn1C,9.94% (inactive)
13,Nc1cc(-c2ccco2)nn(CC(=O)NCc2ccccc2)c1=O,4.9% (inactive)
14,Cc1cccc(Cn2c(N3CCN(c4ccccc4)CC3)nc3c2c(=O)n(C)c(=O)n3C)c1,67.6% (active)
15,CC1(C)C2CCC1(C)C(OC(=O)CCn1ccnc1)C2 (stereo not drawn),-7.75% (inactive)
16,CC(C)NC(=O)CN1N=C(c2ccccc2)Cn2c(cc3ccccc32)C1=O,-36.4% (inactive)
17,CCn1c(SCC(=O)Nc2ccc(C(=O)OC)cc2)nnc1-c1cccnc1,-7.67% (inactive)
18,O=C(COC(=O)c1ccccn1)Nc1cccc2ccccc12,-6.19% (inactive)
19,COc1cc(/C=C/C(=O)N2c3ccccc3Sc3ccc(C(F)(F)F)cc32)cc(OC)c1OC,4.97% (inactive)
20,O=c1c2ccccc2c(-c2ccccc2)nn1Cc1ccccc1,66.7% (active)
21,Cc1cc2cc(CN(CCO)C(c3nnnn3CC3CCCO3)C(C)C)c(=O)[nH]c2cc1C (stereo not drawn),-0.77% (inactive)
